Results from PubChem BioAssay (NCATS).
Records with an inconclusive call do not appear. Unless noted, calls come from the whole dose curve; as a rule, active = well fitted curve in either direction with a large enough effect (not every such curve was filed as active); inconclusive = small, poorly fitted or top-dose-only effect, or another doubt; inactive = flat fitted curve, though single readings scatter.

Tests used:
[1] = AP1 Signaling Pathway (AID 357); details: ME-180 AP-1-bla reporter, EGF-induced, beta-lactamase ratio, 5 h; at 17.2 µM (top of the series) unless noted;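 note: ME-180 reporter cells stimulated with EGF at its EC50 level; % is set by controls: 0 for no effect and ±100 for the full control effect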
Method in brief: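 Modulation of EGF-driven AP-1 transcription was assessed with a beta-lactamase reporter in ME-180 cells. Compound and EC50 EGF were co-incubated 5 hours at 37 °C before 2.5-hour CCF4 loading at room temperature and dual-emission reading.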

[2] = NFAT Signaling Pathway (AID 444); details: Jurkat NFAT-bla M1, carbachol, beta-lactamase ratio, 5 h; at 17.2 µM (top of the series) unless noted;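 note: carbachol stimulus at about its EC50 of 1 µM final; % is set by controls: 0 for no effect and ±100 for the full control effect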
Method in brief: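 Read-out: CCF4 FRET ratio (460 nm/530 nm) after 1 h RT dye loading, used for %activity and AC50 from titration series. Cells: Jurkat NFAT-β-lactamase/M1 line, treated with compound plus 1 uM carbachol for 5 h, 37 °C.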

[3] = Stat Signaling Pathway (AID 446); details: ME-180 (cervical carcinoma) SIE beta-lactamase reporter, IL-6 stimulated, 5 h; at 17.2 µM (top of the series) unless noted;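 note: ME-180 cervical cancer cells given 40 pM IL-6 alongside compound; SIE-controlled beta-lactamase reporter measured as 460/530 nm FRET emission ratio; % is set by controls: 0 for no effect and ±100 for the full control effect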
Method in brief: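 Compound effects on IL-6-induced STAT reporter activity were measured in ME-180 cells. After overnight culture, cells were co-treated with 40 pM IL-6 for 5 hrs before beta-lactamase substrate loading at room temperature.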

[4] = target: Glucocorticoid receptor (Homo sapiens) (UniProt P04150); assay: GR-GFP Redistribution (AID 450;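 active = compounds whose dose series gives a full or clear partial fitted curve of increased nuclear translocation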; note: potency is the fitted concentration of half-maximal effect)
Sequence of Glucocorticoid receptor (Homo sapiens) (P04150 whole entry, looked up): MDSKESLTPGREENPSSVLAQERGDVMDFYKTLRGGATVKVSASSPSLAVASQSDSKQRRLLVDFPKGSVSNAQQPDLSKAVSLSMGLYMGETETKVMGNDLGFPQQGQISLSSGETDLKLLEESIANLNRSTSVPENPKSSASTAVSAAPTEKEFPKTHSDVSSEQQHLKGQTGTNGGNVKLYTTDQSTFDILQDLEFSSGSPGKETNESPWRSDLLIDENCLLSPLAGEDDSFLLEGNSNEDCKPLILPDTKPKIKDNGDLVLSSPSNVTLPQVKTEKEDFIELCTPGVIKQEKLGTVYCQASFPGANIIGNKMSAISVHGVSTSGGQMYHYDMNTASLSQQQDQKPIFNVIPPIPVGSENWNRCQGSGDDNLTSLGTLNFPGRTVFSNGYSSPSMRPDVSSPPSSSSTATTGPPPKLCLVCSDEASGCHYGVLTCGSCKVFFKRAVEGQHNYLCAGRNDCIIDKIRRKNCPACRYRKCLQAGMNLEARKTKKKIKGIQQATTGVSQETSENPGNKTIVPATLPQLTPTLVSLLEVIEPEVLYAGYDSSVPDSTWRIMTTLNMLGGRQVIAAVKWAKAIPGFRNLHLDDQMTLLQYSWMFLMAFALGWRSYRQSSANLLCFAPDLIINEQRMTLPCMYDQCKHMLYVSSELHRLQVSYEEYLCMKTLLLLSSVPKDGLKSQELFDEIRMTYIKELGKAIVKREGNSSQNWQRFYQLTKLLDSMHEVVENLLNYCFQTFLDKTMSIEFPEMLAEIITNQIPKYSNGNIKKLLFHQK

CNS(=O)(=O)c1cccc2nsnc12
inactive: activity change, negative = inhibition [1] 6.07% | activity change, negative = inhibition [2] 4% | activity, negative = inhibition [3] 14.7% | Potency [4] > 20.6 µM

CN(C)CCNc1nc(-c2ccco2)c2c(c1C#N)CC(C)(C)OC2
inactive: activity change, negative = inhibition [1] 9.95% | activity change, negative = inhibition [2] -23% | activity, negative = inhibition [3] 12.9% | Potency [4] > 20.6 µM

O=C1c2ccccc2C(=O)N1CCN1CCc2ccccc21
inactive: activity change, negative = inhibition [1] -29% | activity change, negative = inhibition [2] 1.23% | activity, negative = inhibition [3] -3.43% | Potency [4] > 20.6 µM

Cc1ccc2[nH]c3c(c2c1)CCCC3C(N)=O (stereo not given)
inactive: activity change, negative = inhibition [1] -5.19% | activity change, negative = inhibition [2] -1.59% | activity, negative = inhibition [3] 8.83% | Potency [4] > 20.6 µM

N#CCCN(CCC#N)c1nnc(-c2ccccc2)s1
inactive: activity change, negative = inhibition [1] 8.96% | activity change, negative = inhibition [2] -5.89% | activity, negative = inhibition [3] 1.66% | Potency [4] > 20.6 µM

CCn1cc(C(=O)NCC2CCCO2)c(=O)c2cc(F)c(N3CCN(C)CC3)cc21 (stereo not given)
inactive: activity change, negative = inhibition [1] -11.4% | activity change, negative = inhibition [2] -20.1% | activity, negative = inhibition [3] -0.513% | Potency [4] > 20.6 µM

O=c1/c(=C/c2ccccn2)sc2n1CN(c1ccccc1)CN=2
inactive: activity change, negative = inhibition [1] 0.239% | activity change, negative = inhibition [2] -24.9% | activity, negative = inhibition [3] 5.04% | Potency [4] > 20.6 µM

COc1cccc(/C=C2/CN(C)CC3=C2OC(N)=C(C#N)C3c2cccc(OC)c2)c1 (stereo not given)
inactive: activity change, negative = inhibition [1] -20.4% | activity change, negative = inhibition [2] -0.393% | activity, negative = inhibition [3] -1.9% | Potency [4] > 20.6 µM

COc1ccc2c(C)nc(Nc3nc(C)cc(C)n3)nc2c1
inactive: activity change, negative = inhibition [1] -4.83% | activity change, negative = inhibition [2] -4.96% | activity, negative = inhibition [3] 7.03% | Potency [4] > 20.6 µM

CCC1(C)Cc2c(sc3[nH]c(=O)[nH]c(=O)c23)CS1 (stereo not given)
inactive: activity change, negative = inhibition [1] 6.31% | activity change, negative = inhibition [2] 6.7% | activity, negative = inhibition [3] -2.55% | Potency [4] > 20.6 µM

CCN(CC)CCN1C(=O)C(=O)/C(=C(/O)c2ccc(Cl)cc2)C1c1ccncc1 (stereo not given)
inactive: activity change, negative = inhibition [1] -3.59% | activity change, negative = inhibition [2] 22.9% | activity, negative = inhibition [3] 7.2% | Potency [4] > 20.6 µM

Cn1c(Cn2cnc(Cl)c2Cl)nc2ccccc21
inactive: activity change, negative = inhibition [1] 2.26% | activity change, negative = inhibition [2] -0.211% | activity, negative = inhibition [3] 7.94% | Potency [4] > 20.6 µM

C1CNCCNCCNCCN1
inactive: activity change, negative = inhibition [1] -9.33% | activity change, negative = inhibition [2] 6.5% | activity, negative = inhibition [3] -0.788% | Potency [4] > 20.6 µM

COc1ccc2[nH]c(C)c(C(=O)CN3CCOCC3)c2c1
inactive: activity change, negative = inhibition [1] 12.7% | activity change, negative = inhibition [2] -9.22% | activity, negative = inhibition [3] -2.66% | Potency [4] > 20.6 µM

Cn1c2c(c(=O)n(C)c1=O)C(NC(=O)c1cccs1)(C(F)(F)F)C(=O)N2 (stereo not given)
inactive: activity change, negative = inhibition [1] -2.19% | activity change, negative = inhibition [2] 12.3% | activity, negative = inhibition [3] 5.6% | Potency [4] > 20.6 µM

C/C(=N\O)c1c(C)c2ccccc2n1C
inactive: activity change, negative = inhibition [1] 2.06% | activity change, negative = inhibition [2] -14.1% | activity, negative = inhibition [3] 4.84% | Potency [4] > 20.6 µM

Cc1ccc(N(Cc2cc3ccccc3[nH]c2=O)C(=O)c2ccco2)c(C)c1
inactive: activity change, negative = inhibition [1] -26.3% | activity change, negative = inhibition [2] 25.5% | activity, negative = inhibition [3] -13% | Potency [4] > 20.6 µM

COc1ccc(CCNC2CC(C)N(C)CC2C)cc1OC (stereo not given)
inactive: activity change, negative = inhibition [1] 2.19% | activity change, negative = inhibition [2] -14.9% | activity, negative = inhibition [3] 4.89% | Potency [4] > 20.6 µM

CCNC(=O)N(C)c1nncnc1C(=O)NC
inactive: activity change, negative = inhibition [1] 5.47% | activity change, negative = inhibition [2] 2.38% | activity, negative = inhibition [3] -6.45% | Potency [4] > 20.6 µM

CN1C(=S)SC(N(O)C(=O)Nc2ccccc2)C1(C)C (stereo not given)
inactive: activity change, negative = inhibition [1] 1.19% | activity change, negative = inhibition [2] -13.4% | activity, negative = inhibition [3] 2.19% | Potency [4] > 20.6 µM

COc1cccc(C2C(C(=O)c3cc4ccccc4o3)=C(O)C(=O)N2CCN(C)C)c1OC (stereo not given)
inactive: activity change, negative = inhibition [1] 8.36% | activity change, negative = inhibition [2] 1.15% | activity, negative = inhibition [3] -6.68% | Potency [4] > 20.6 µM

Cc1ccccc1NC(=O)NCCc1nc2ccccc2[nH]1
inactive: activity change, negative = inhibition [1] -3.68% | activity change, negative = inhibition [2] -10.3% | activity, negative = inhibition [3] -7.53% | Potency [4] > 20.6 µM

CCc1nc2c(sc3nc(N4CCOCC4)c4c(c32)CC(C)(C)OC4)c(=O)o1
inactive: activity change, negative = inhibition [1] 3.92% | activity change, negative = inhibition [2] -0.695% | activity, negative = inhibition [3] -6.95% | Potency [4] > 20.6 µM

O=C(c1cc(N2CCCCC2)nc2ccccc12)N1CCOCC1
inactive: activity change, negative = inhibition [1] -15.6% | activity change, negative = inhibition [2] -13.8% | activity, negative = inhibition [3] 4.94% | Potency [4] > 20.6 µM

c1ccc2c(c1)[nH]c1c(N3CCSCC3)ncnc12
inactive: activity change, negative = inhibition [1] -11.4% | activity change, negative = inhibition [2] -20.2% | activity, negative = inhibition [3] -18.7% | Potency [4] > 20.6 µM
